Calls of active or inactive are those of the source. No rule for the calls is given here.
Assay: compounds altering circadian rhythm period length – cell-based, LOPAC library, luminescence reporter (AID 2774);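 also: values are relative to mean of DMSO wells on each plate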
Conditions: circadian reporter cells, at 7 µM, actives lie on both sides

Period change, inactive:
O=C(O)CCC(NC(=O)c1ccccc1C(=O)O)C(=O)O (stereo not drawn) -0.08 h
C[C@@H](Oc1ccc(Oc2cnc3ccc(Cl)cc3n2)cc1)C(=O)O -0.01 h
COC(=O)c1c(-c2cc(OC)c(OC)c(OC)c2)c2ccc(OCc3ccccn3)cc2c(=O)n1-c1ccc(N)cc1 0.015 h

Reference: PubChem BioAssay
